A short description of experiment [1]: reducers of endogenous Her2 protein level, primary screen, SKBR3 breast tumor cells, AlphaScreen, ATP viability (AID 461).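 As to Her2 level: lower value means less Her2 protein in the cells.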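 As to viability: percent of carrier control wells set as 100% viability.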 To be noted: 18-24 h, measured here: SKBR3 viability, ATP luminescence, at 10 µM.
Experiment [2] addresses Receptor tyrosine-protein kinase erbB-2 (Homo sapiens) (UniProt P04626). The description is as above. The settings on record: 18-24 h, at 10 µM, stronger effect = lower value.
Experiment [3] can be described thus: SK-BR-3 cell growth inhibitors, pilot screen, 24 h, human (AID 572;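 active = viability at or below 10% of carrier control in both of two separate runs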;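 also: compound exposure lasted between 18 and 24 h rather than exactly 24 h; 100% = carrier-treated control wells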). The settings on record: SK-BR-3 viability, CellTiter-Glo luminescence, at 10 µM, stronger effect = lower value.
Experiment [4] is described as follows: HUVEC growth inhibition – cell-based, human, primary screen (AID 575;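 active = viability at or below 30% in both replicate assays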;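 also: 100% = median of untreated cell wells with 0.1% DMSO on each plate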). To be noted: HUVEC proliferation, CellTiter-Glo luminescence, 72 h; at 10 µM; stronger effect = lower value.
A short description of experiment [5]: growth inhibitors of H69AR lung tumor, primary screen, human, duplicate replicates (AID 580;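 active = viability at or under a set limit in both replicates, limit being median viability minus 3 SD, cut at about 48% in these data, passing the limit was not always enough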;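 also: 100% = mean luminescence of untreated wells and 0% = no signal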). The settings on record: H69AR lung tumor cells viability, ATP luminescence, 72 h; at 10 µM; stronger effect = lower value.
A short description of experiment [6]: reversal of MRP1-mediated doxorubicin resistance, pilot screen, H69AR cells, doxorubicin co-treatment (AID 601;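 active = viability loss from added drug above about 55%, and viability with drug at most 40%, in both replicates, limit read from the data, passing the limit was not always enough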). The settings on record: CellTiter-Glo, 72 h, at 10 µM; for differential viability (reversal): stronger effect = higher value.
The nature of experiment [7]: 384-well plate pilot, post-Golgi transport modulator project, inhibition of yeast transport mutant growth (AID 636; in the data active = inhibition above about 31%). To be noted: absorbance 615 nm, about 18 h, stronger effect = higher value.
Experiment [8] can be described thus: growth suppression of yeast trafficking mutant, preliminary HTS, modulators of trafficking downstream of Golgi apparatus project, 1536-format plate, OD 615 nm (AID 637; in the data active = inhibition above about 30%). To be noted: yeast transport mutant growth, absorbance 615 nm, 18 h; stronger effect = higher value.
Experiment [9] is described as follows: OD615 S. cerevisiae growth inhibition, permissive medium, pilot counter-assay, permissive growth control for S. cerevisiae lifespan shortening project (AID 705;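 active = growth inhibition above 25% in both replicates, a cutoff set 3 SD above the mean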). The settings on record: OD615, 24 h, at 10 µM, stronger effect = higher value.
Experiment [10] can be described thus: Restrictive medium S. cerevisiae growth inhibition, OD615, pilot screen of yeast lifespan reduction project, restrictive growth control (AID 706;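 active = growth inhibition above a set limit, 3 SD over mean compound inhibition, in both replicates, cut at about 43% in these data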;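 also: modified DeaD lifespan yeast strain shifted to restrictive glucose medium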). To be noted: OD615, 48 h, at 10 µM, stronger effect = higher value.
The nature of experiment [11]: viability gain of MRP-1-high H69AR cells under doxorubicin, pilot screen, MRP-1 activator project, CellTiter-Glo, duplicate (AID 807;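 active = viability increase at or above a cutoff of the median across tested compounds plus 3 SD, cut at about 8.5% in these data, passing the limit was not always enough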;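 also: compound pretreatment 18-22 h then 72 h combined with doxorubicin; 0% = doxorubicin alone and 100% = vehicle without doxorubicin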). To be noted: H69AR viability with doxorubicin, CellTiter-Glo luminescence; at 10 µM; stronger effect = higher value.
Experiment [12] in a line: growth suppression of beta-catenin knockout HCT116, pilot screen, human colon tumor cells (AID 823;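 active = cell viability at or below a set limit in both duplicate runs, the limit being the all-compound median minus 4 SD, cut at about 23% in these data, passing the limit was not always enough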;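 also: 0% = wells killed by 20 µM Hyamine and 100% = untreated DMSO cell wells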). The settings on record: CellTiter-Glo, 60 h, at 10 µM, stronger effect = lower value.
Experiment [13] in a line: growth suppression of PTEN-deleted HCT116, pilot screen, cell-based, HCT116 clonal line, CellTiter-Glo (AID 824;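 active = viability at or below 27.92% in each of two runs, the all-compound median minus 4 SD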;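 also: 0% = 20 µM Hyamine control and 100% = vehicle cell control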). The settings on record: 60 h, at 10 µM, stronger effect = lower value.
Experiment [14] is described as follows: inhibitors of the yeast RAM network, pilot screen, dse1pr::URA3 reporter, 5-FOA selection (AID 869;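 active = inhibition over a set limit, the all-compound mean plus 3 SD, in both replicate runs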;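 also: 0% = DMSO wells with no growth and 100% = 10 µM 1-NA-PP1 with full growth; RAM network block rescues cells from 5-FOA so hits raise OD615 growth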). The settings on record: S. cerevisiae dse1pr::URA3 5-FOA growth, OD615, 2 d; at 10 µM; stronger effect = higher value; strain carries analog-sensitive mutant Cbk1 kinase.
Experiment [15] is described as follows: RAM signaling pathway blockade in yeast – S. cerevisiae, Pdr1DBD-CYC8 efflux-inhibited sensitized strain, primary screen (AID 1298;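 active = RAM network inhibition above 8.4% in each of two replicates, 3 SD over the compound average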;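 also: 0% = DMSO untreated cells without growth and 100% = 10 µM 1-NA-PP1 full growth; higher means more yeast growth rescued from 5-FOA killing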). The settings on record: S. cerevisiae cbk1-as DSE1-URA3 strain, 5-FOA growth OD615, 2 d; at 50 µM; stronger effect = higher value.
The mark [16] stands for this setting: H69AR cells + 2 uM doxorubicin, measured here: viability with 2 uM doxorubicin, stronger effect = lower value.
Setting [17] is: H69AR cells, compound alone cytotoxicity.

Each structure is given as a SMILES string. Results filed as inconclusive are left out. The source made the active and inactive calls.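 The calls were made as follows, unless noted: active = Her2 level under about 52% in both replicate screens, with viability over 70% of control (limit read from the data); inconclusive = Her2 under the limit in one screen only, or viability under 70%; inactive = Her2 level above the set limit.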

Sequence of Receptor tyrosine-protein kinase erbB-2 (Homo sapiens) (P04626 whole entry, looked up): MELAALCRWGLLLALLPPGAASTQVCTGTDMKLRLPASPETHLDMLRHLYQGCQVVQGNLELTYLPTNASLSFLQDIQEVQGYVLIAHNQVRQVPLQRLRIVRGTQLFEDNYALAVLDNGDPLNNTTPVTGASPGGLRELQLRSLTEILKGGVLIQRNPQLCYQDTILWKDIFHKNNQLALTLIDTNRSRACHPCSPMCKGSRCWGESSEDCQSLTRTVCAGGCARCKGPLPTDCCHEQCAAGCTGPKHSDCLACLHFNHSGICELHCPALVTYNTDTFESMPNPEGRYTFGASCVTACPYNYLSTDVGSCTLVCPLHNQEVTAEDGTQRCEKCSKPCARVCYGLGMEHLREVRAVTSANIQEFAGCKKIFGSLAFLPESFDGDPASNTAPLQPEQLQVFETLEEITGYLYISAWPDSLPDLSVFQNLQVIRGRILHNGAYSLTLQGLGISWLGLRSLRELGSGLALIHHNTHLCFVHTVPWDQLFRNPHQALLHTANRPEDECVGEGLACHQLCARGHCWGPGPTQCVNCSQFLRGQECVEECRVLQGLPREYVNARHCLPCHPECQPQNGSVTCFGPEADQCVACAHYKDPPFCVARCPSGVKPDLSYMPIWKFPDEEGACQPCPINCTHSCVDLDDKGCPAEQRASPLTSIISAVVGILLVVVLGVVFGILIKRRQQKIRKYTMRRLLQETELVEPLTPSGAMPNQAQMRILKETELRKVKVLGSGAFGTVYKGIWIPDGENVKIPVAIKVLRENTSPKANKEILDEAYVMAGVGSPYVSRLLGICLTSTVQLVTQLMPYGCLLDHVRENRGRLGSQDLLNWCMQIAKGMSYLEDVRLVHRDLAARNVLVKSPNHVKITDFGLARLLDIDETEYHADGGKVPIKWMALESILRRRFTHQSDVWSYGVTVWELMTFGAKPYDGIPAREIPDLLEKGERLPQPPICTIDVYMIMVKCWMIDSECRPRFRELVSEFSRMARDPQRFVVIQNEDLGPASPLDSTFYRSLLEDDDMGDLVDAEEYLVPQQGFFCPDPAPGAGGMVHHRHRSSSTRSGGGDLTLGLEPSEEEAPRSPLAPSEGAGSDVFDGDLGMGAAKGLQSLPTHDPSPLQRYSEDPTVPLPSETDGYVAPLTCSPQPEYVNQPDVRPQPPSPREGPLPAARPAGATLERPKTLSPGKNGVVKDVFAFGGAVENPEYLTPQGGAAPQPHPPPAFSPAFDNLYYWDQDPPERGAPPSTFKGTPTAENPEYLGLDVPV

As to `COC(=O)c1ccc(NC(=O)CN2CCCC2)cc1`, the viability in experiment [1] is 107%; in [3] it was 107% (inactive); in experiment [4], 104% (inactive); in experiment [5] it was 99.9% (inactive); in [6] (setting [16]), 99.2%; in [6] (setting [17]), 99.9%. Moreover, the viability was 98% (inactive) in experiment [12] and 102% (inactive) in [13]. In addition, in experiment [2], the Her2 level was 97.5% (inactive). For the same compound, in experiment [6] (H69AR cells + 2 uM doxorubicin), the differential viability (reversal) was 0.64% (inactive). Besides, the results for the inhibition in experiment [7], in experiment [8] and in experiment [14] were -2% (inactive), -1.13% (inactive) and 0.115% (inactive), respectively. For the same compound, the growth inhibition in [9] is -4.15% (inactive); in experiment [10] it was -3.12% (inactive). Besides, in experiment [11], the viability increase is -0.69% (inactive). For the same compound, in experiment [15], the RAM network inhibition is 0.47% (inactive).

As for `CCOC(=O)N1CCN(Cc2nc3c(c(=O)n(C)c(=O)n3C)n2Cc2ccccc2)CC1`, the viability was 104% in experiment [1]; 104% (inactive) in [3]; 96.3% (inactive) in [4]; 89.1% (inactive) in experiment [5]; 78.7% in experiment [6] (setting [16]); 89.1% in experiment [6] (setting [17]). For the same compound, the values for the viability in [12] and in experiment [13] were 97.3% (inactive) and 98% (inactive), respectively. The Her2 level in [2] is 106% (inactive). In experiment [6] (H69AR cells + 2 uM doxorubicin), the differential viability (reversal) was 10.5% (inactive). Moreover, the results for the inhibition in [7], in experiment [8] and in experiment [14] were -2.13% (inactive), 2.62% (inactive) and 0.61% (inactive), respectively. Moreover, the growth inhibition in experiment [9] is -8.18% (inactive); in [10], -4.35% (inactive). Besides, the viability increase in experiment [11] is -4.1% (inactive). For the same compound, the RAM network inhibition in experiment [15] is 4.53% (inactive).

As for `COc1ccccc1NC(=O)N(C1CCCC1)C1CCN(C(C)=O)CC1`, the viability in [1] was 77.5%; in [3], 77.5% (inactive); in experiment [4], 112% (inactive); in experiment [5] it was 88.3% (inactive); in experiment [6] (setting [16]), 87.6%; in [6] (setting [17]) it was 88.3%. The viability is 92.4% (inactive) in experiment [12] and 94.7% (inactive) in [13]. Also, the Her2 level in [2] was 89.5% (inactive). In addition, in experiment [6] (H69AR cells + 2 uM doxorubicin), the differential viability (reversal) was 0.61% (inactive). Further, the inhibition in experiment [7] is 0.77% (inactive); in [8] it was -8.83% (inactive); in [14], 0.72% (inactive). In addition, the growth inhibition in experiment [9] is -2.26% (inactive); in [10], -27.4% (inactive). Besides, the viability increase in [11] was -2.01% (inactive). Moreover, the RAM network inhibition in experiment [15] was 5% (inactive).

On to `Cc1ccc2[nH]c(=O)c3cc(C(=O)NCCN4CCN(C)CC4)sc3c2c1`, for which the viability in [1] is 96%; in [3] it was 96% (inactive); in [4], 97.1% (inactive); in [5], 87.3% (inactive); in [6] (setting [16]), 78%; in experiment [6] (setting [17]), 87.3%. The figures for the viability in experiment [12] and in experiment [13] were 74.5% (inactive) and 81.8% (inactive), respectively. In addition, the Her2 level in experiment [2] was 91.5% (inactive). Moreover, the differential viability (reversal) in experiment [6] (H69AR cells + 2 uM doxorubicin) is 9.29% (inactive). For the same compound, the inhibition was -1.03% (inactive) in experiment [7], 6% (inactive) in experiment [8] and 1% (inactive) in experiment [14]. Moreover, the growth inhibition in experiment [9] was -9.77% (inactive); in [10], 1.5% (inactive). The viability increase in experiment [11] is -3.64% (inactive). Moreover, in experiment [15], the RAM network inhibition is -1.95% (inactive).

`CCOC(=O)C1CCN(Cc2ccc(F)c(Br)c2)CC1`: the viability in experiment [1] was 122%; in experiment [3] it was 122% (inactive); in [4], 106% (inactive); in [5], 85.5% (inactive); in experiment [6] (setting [16]), 92.8%; in experiment [6] (setting [17]) it was 85.5%. For the same compound, the viability in experiment [12] was 90.4% (inactive); in experiment [13], 91.9% (inactive). The Her2 level in experiment [2] is 118% (inactive). In experiment [6] (H69AR cells + 2 uM doxorubicin), the differential viability (reversal) was -7.29% (inactive). Also, the inhibition in experiment [7] was -1.17% (inactive); in experiment [8] it was 9.5% (inactive); in [14] it was 2.35% (inactive). Also, the growth inhibition in experiment [9] was -3.72% (inactive); in experiment [10], -1.05% (inactive). Also, the viability increase in [11] was -2.69% (inactive). In [15], the RAM network inhibition was -0.36% (inactive).

`O=C(c1cnc2n(c1=O)CCS2)N1CCc2ccccc21`: the viability in [1] is 99.5%; in experiment [3], 99.5% (inactive); in experiment [4], 96% (inactive); in [5] it was 101% (inactive); in experiment [6] (setting [16]), 98.1%; in [6] (setting [17]), 101%. The viability was 97% (inactive) in [12] and 102% (inactive) in experiment [13]. In addition, the Her2 level in experiment [2] is 83% (inactive). Moreover, the differential viability (reversal) in experiment [6] (H69AR cells + 2 uM doxorubicin) is 3.18% (inactive). Further, the values for the inhibition in [7], in [8] and in experiment [14] were -2.13% (inactive), 0.16% (inactive) and 1.24% (inactive), respectively. For the same compound, the figures for the growth inhibition in experiment [9] and in experiment [10] were -3.25% (inactive) and -7.63% (inactive), respectively. The viability increase in experiment [11] is 0.01% (inactive). For the same compound, the RAM network inhibition in experiment [15] was -0.32% (inactive).

With `O=C(Nc1cccc2ccccc12)c1ccc(Br)o1`, the viability in experiment [1] was 120%; in experiment [3] it was 120% (inactive); in experiment [4], 87.1% (inactive); in experiment [5] it was 84% (inactive); in experiment [6] (setting [16]), 85.1%; in experiment [6] (setting [17]), 84%. For the same compound, the viability in experiment [12] was 94.3% (inactive); in [13], 90.8% (inactive). The Her2 level in experiment [2] is 88.5% (inactive). Besides, in [6] (H69AR cells + 2 uM doxorubicin), the differential viability (reversal) was -1.12% (inactive). Further, the inhibition is -3.25% (inactive) in experiment [7], -0.17% (inactive) in [8] and 0.995% (inactive) in experiment [14]. The values for the growth inhibition in experiment [9] and in [10] were -10% (inactive) and 1.96% (inactive), respectively. Besides, the viability increase in experiment [11] was -1.67% (inactive). In addition, the RAM network inhibition in [15] is 3.58% (inactive).
